Molecules are shown by their SMILES. Out of some 68,000 compounds screened, about 2,700 (4%) showed an effect of 50% or more. The sample as a whole holds a higher share of strong results than the screen did.

In this assay the test system is Plasmodium berghei. Put plainly: Screen against P. berghei liver stage (PbLuc), transformed with Luciferase, at 2uM. Type of assay: functional, HepG2. The note with it: tested at 2 uM.
`CCC(C)Oc1cc(C(=O)Nc2nccs2)ccn1` (stereo unspecified): the INHIBITION was 41.05%.
With `COC[C@@]12CCO[C@@H]1CCN(C(=O)Cc1ccc(C)cc1)C2`, the INHIBITION is on record as 11.37%.
`Cn1nc(Br)c2c(NCCS(N)(=O)=O)ncnc21`: the INHIBITION is given as 20.21%.
To `COCCN1CCOCC12CCN(c1cnccn1)CC2` belongs 10.71%.
With `Cc1ccc(C2COCCN2C(=O)c2ccc(CN(C)C)cc2)o1` (stereo unspecified), the INHIBITION was 27.84%.
To `COc1ccc(OCCN(C)Cc2nc3c(cnn3C)c(=O)[nH]2)cc1` belongs 72.31%; to `CSc1cc2c(cc1NC(=O)N(C)Cc1ccncc1)OCCO2`, -10.36%.
For the molecule `COc1ccc(CC(=O)N2CCCCC2Cn2cccn2)cc1OC` (stereo unspecified), the INHIBITION is given as -40.17%.
Regarding `c1ccc(-c2nnn3c2COC(CNCC2CCOCC2)C3)cc1` (stereo unspecified), the INHIBITION came to 12.36%.
To `Cc1cccc(Cc2cc(C)nc(C3CCCNC3)c2)c1` (stereo unspecified) belongs -27.54%.
Next, `Cc1nnc(CN(C)CCOc2cccc(Cl)c2)o1`: 70.83%; `O=C(NC1CCCC1)N1CC[C@H]2[C@H]1CCN2c1nncs1`: 49.25%.
For `COc1cccc(OCCc2cncc(C(N)=O)c2)c1`, the INHIBITION was -18.52%.
For `CC(C)C(=O)N1CCc2onc(C(=O)NCCN(C)C)c2C1`, the INHIBITION amounted to 11.37%.
For the molecule `CN(C)C[C@@H]1CN(C2CCN(c3ccccc3Cl)CC2)C[C@@H]1CO`, the INHIBITION is on record as 32.26%.
As for `CCC1=NC(SCC(=O)c2ccc(Cl)cc2)c2cc(CC)sc2N1` (stereo unspecified), the INHIBITION is listed as -77.67%.
To `Cn1cc(CN2CC[C@@H]3O[C@H](C(=O)N4CCOCC4)C[C@@H]32)cn1` belongs 86.68%.
Next, `CCNC(=O)NC(=O)CN1CCOC(c2cccc(Br)c2)C1` (stereo unspecified): 16.72%; `O=C(CCc1ccccc1Br)NCC(=O)NCc1ccccc1`: -13.34%.
To `CN(C)c1nccc(N(C)C2CCOCC2)n1` belongs 19.59%.
Regarding `Cc1nn(C)c(Cl)c1C1CCCN1C(=O)c1csnn1` (stereo unspecified), the INHIBITION worked out at 75.98%.
As for `CC(=O)N1CCC2(CC1)CCN(S(=O)(=O)c1ccccc1)C2`, the INHIBITION was 27.65%.
For `Nc1ncc(-c2ccc(Cl)cc2)c(C2CCCNC2)n1` (stereo unspecified), the INHIBITION came to 37.63%.
As to `c1ccc(N2CCCC3(CCN(Cc4ccsc4)C3)C2)nc1` (stereo unspecified), the INHIBITION was determined as 33.14%.
Next, `CC1(C)CN(CC(F)(F)F)CCN1CC(=O)NC1CC1`: 65.42%; `O=C(NC1CC1)[C@@H]1CCO[C@@H]2CCN(CCc3ccccc3)C[C@@H]21`: 8.88%.
In the case of `CSc1ccc(NCC(=O)NCC(=O)N2CCCC2)cc1F`, the INHIBITION is given as -30.18%.
To `Cc1cc(C)c2c(N3CCC(C(=O)N4CCCC4)CC3)ncnc2n1` belongs 36.74%.
To `Cc1nn(CC(=O)Nc2cccc(F)c2)c(N)c1C#N` belongs -33.61%; to `Cc1cc(NCCOCCS(C)(=O)=O)nc2ccccc12`, 53.16%; to `NC(=O)CN1C(=O)CO[C@H]2CN(Cc3ccccc3)C[C@H]21`, 41.93%.

Source of the values: ChEMBL document CHEMBL4513216, “Probing the Open Global Health Chemical Diversity Library for Multistage-Active Starting Points for Next-Generation Antimalarials” (ACS Infect Dis, 2020).
